Reference: PubChem BioAssay (NCI)
Compounds without any hit were thinned out: in the full panel of roughly 83,000, 20% have a hit.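 Cell lines were cultured in 96-well plates, exposed to a single compound concentration, and assessed for percent growth 48 hours later.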 Values without a mark were called inactive. Active and inactive are the calls of the source.

The molecules below were run on SW-620 colon (assay: NCI-60 one-dose screen, 48 h (100 = growth as untreated, 0 = no growth, -100 = all killed)). Details: 10 µM unless noted.
Experimental: Growth inhibition of the SW-620 human tumor cell line is measured as a screen for anti-cancer activity. Cells are grown in 96 well plates and exposed to the test compound for 48 hours. Compounds are tested at a single concentration, which is 10^-5 M for most compounds. The reported endpoint is percent growth (GI% or GIPRCNT), where numbers from 0 - 100% represent growth inhibition, and numbers from -100% - 0 represent cell death. For example, a value of 40 represents 60% growth inhibition. A value of 0 means no net growth occurred over the course of the experiment. A value of -40 indicates 40% of cells at the beginning of the experiment died by the end of the experiment. A value of -100 means all cells are dead at the end of the experiment.
NCI-60 Human Tumor Cell Lines Screen was performed using the standard one-dose NCI protocol, which is described in more detail at https://dtp.cancer.gov/discovery_development/nci-60/default.htm.
Compounds with GIPRCNT values below 10 were considered active. Activity score was based on GIPRCNT using the following formula: […]
Score is 0 for GIPRCNT values of 100 or above, 50 for GIPRCNT values of 0, and 100 for GIPRCNT values of -100.

**Q.** `NS(=O)(=O)c1ccc(CCn2c(-c3ccc(C(=O)O)cc3)nc(-c3ccccc3)c2-c2ccccc2)cc1` was tested. Which growth did it give?
**A.** The growth was 98.6%.

**Q.** How did the growth turn out when `CS(=O)(=O)c1ccc(/C(=N/N=C(N)N)c2ccc(Cl)cc2)cc1` was run?
**A.** The growth was 74.6%.

**Q.** Which growth does the source give for `COc1ccc(OC)c(NC(=O)CCCCCCNC(=O)C(O)(O)C(F)(F)F)c1` here?
**A.** Its growth is 6.62% (active).

**Q.** For `Clc1ccc(CSc2nnc(-c3ccc(Cl)cc3)n2-c2ccccc2)cc1`, which growth is on record?
**A.** Its growth is 91.6%.

**Q.** `CC1(C)C=Cc2cc(/C(N)=N/C(N)=N/c3nc4ccccc4s3)ccc2O1` was tested. Which growth did it give?
**A.** The growth was 102%.

**Q.** For `N#CC1=C2NCCCNc3oc(nc3C#N)Cc3ccccc3CC(=N1)O2`, which growth is on record?
**A.** The growth was 50.7%.

**Q.** With `CC1CC(=O)C2=C(C1)Nc1ccc(Br)cc1CC2c1c[nH]c2ccc(Br)cc12` (stereo not given) as the molecule, how does the growth read?
**A.** The growth was 33.5%.

**Q.** How did the growth turn out when `CC1(C)CC[C@]2(C(=O)NCCCCCCN(CCCN)CCCN)CC[C@]3(C)C(=CC[C@@H]4[C@@]5(C)CC[C@H](O)C(C)(C)[C@@H]5CC[C@]43C)[C@@H]2C1` was run?
**A.** Its growth is 107%.

**Q.** With `O=C(Nc1cccc(C(F)(F)F)c1)N1CCN(c2cc(-c3cn(-c4ccccc4)nc3-c3cccc(O)c3)ccn2)CC1` as the molecule, how does the growth read?
**A.** Its growth is 52.3%.

**Q.** Which growth does the source give for `O=C(COc1ccc(/C=C2\C(=O)Nc3ccc(F)cc32)cc1)Nc1ccccc1` here?
**A.** The growth was 103%.

**Q.** `NC(N)=NS(=O)(=O)c1ccc(N=Nc2c(N)nn(-c3ccc([N+](=O)[O-])cc3[N+](=O)[O-])c2N)cc1` was tested. Which growth did it give?
**A.** The growth was 101%.

**Q.** For `N#Cc1c(-c2cccs2)c(C#N)c(=O)n(Cc2nc3ccccc3[nH]2)c1N`, which growth is on record?
**A.** The growth was 95.6%.

**Q.** Which growth does the source give for `CN(C)CC(=O)Nc1nc(-c2cccc(NS(=O)(=O)c3cccc4c(N(C)C)cccc34)c2)cs1` here?
**A.** Its growth is 105%.

**Q.** How did the growth turn out when `COC(=O)CNC(=O)c1cccc(-c2cc(=O)c3c(OC)c(OC)c(OC)cc3o2)c1` was run?
**A.** Its growth is 100%.

**Q.** `Cc1[nH]c(C(=O)Nc2ccc(C(=O)NCC3CCNCC3)cc2OC(C)C)c(Cl)c1Cl` was tested. Which growth did it give?
**A.** Its growth is 33.6%.

**Q.** How did the growth turn out when `CCOC(=O)Nc1ccc2c(ccn2C(=O)c2cccc(F)c2)c1` was run?
**A.** Its growth is 26.3%.

**Q.** Which growth does the source give for `CN(C)c1ccc(-c2cc(-c3c[nH]c4ccccc34)nc(N)c2C#N)cc1` here?
**A.** Its growth is 21.4%.

**Q.** `CC(=O)OCCCCN1C=C/C(=C\C(=O)n2ccc3ccccc32)c2ccccc21` was tested. Which growth did it give?
**A.** The growth was 98.4%.

**Q.** With `COc1ccc(C(C)=C(c2ccc(OCCN(C)C)cc2)c2ccc(OCCN(C)C)cc2)cc1` as the molecule, how does the growth read?
**A.** The growth was -65.8% (active).

**Q.** How did the growth turn out when `COc1ccc2[nH]cc(/C=N/Nc3ccnc4cc(Cl)ccc34)c2c1` was run?
**A.** Its growth is -71.8% (active).

**Q.** `N#C/C(=N\Nc1ccc(F)cc1)C(=O)Nc1cc(-c2ccccc2)nn1-c1ccccc1` was tested. Which growth did it give?
**A.** Its growth is 17.5%.

**Q.** Which growth does the source give for `CCOC(=O)C1=C(C)NC(C)=C(C(=O)OCc2ccccc2)C1c1cccc(C#N)c1` (stereo not given) here?
**A.** Its growth is 29.7%.

**Q.** How did the growth turn out when `Cc1ccc(NC(=O)/C=C/c2ccc(OCCCOc3ccc4c(C)cc(=O)oc4c3)cc2)cc1` was run?
**A.** The growth was 83.5%.

**Q.** `CCOC(=O)C(=O)Nc1ccc2c(ccn2C(=O)c2cccc(F)c2)c1` was tested. Which growth did it give?
**A.** The growth was 98.7%.

**Q.** For `CC(=C(c1ccc(OCCN(C)C)cc1)c1ccc(OCCN(C)C)cc1)c1ccc(Cl)cc1`, which growth is on record?
**A.** Its growth is -71.5% (active).

**Q.** Which growth does the source give for `CN(C)S(=O)(=O)c1ccc(-c2nc(C(Cl)Cl)nc3cc(-c4ccccc4)nn23)cc1` here?
**A.** Its growth is 49.6%.

**Q.** For `C#C[C@]1(O)CC[C@H]2[C@@H]3CC=C4c5sc(N(C)c6ccccc6)nc5CC[C@]4(C)[C@H]3CC[C@@]21C`, which growth is on record?
**A.** Its growth is 92.3%.

**Q.** With `CC[C@]12C=CCN3CC[C@@]4(c5ccc(OC)cc5N(C)[C@H]4[C@@](O)(C(=O)OC)[C@@H]1OC(=O)CCN1CCc4ccccc4C1)[C@@H]32` as the molecule, how does the growth read?
**A.** Its growth is 95.6%.

**Q.** How did the growth turn out when `O=C(CSc1nc2ccccc2c(=O)n1-c1ccc(Cl)c(Cl)c1)Nc1ccc(S(=O)(=O)Nc2ccc(Cl)nn2)cc1` was run?
**A.** The growth was 89.7%.

**Q.** Which growth does the source give for `CCOP(=O)(OCC)OC[C@]12CCC(C)(C)C[C@H]1C1=CC[C@@H]3[C@@]4(C)CC[C@H](OP(=O)(OCC)OCC)C(C)(C)[C@@H]4CC[C@@]3(C)[C@]1(C)CC2` here?
**A.** Its growth is 68.4%.

**Q.** How did the growth turn out when `O=C(CSc1nc2ccccc2c(=O)n1CCc1ccccc1)Nc1ccc(S(=O)(=O)Nc2ccc(Cl)nn2)cc1` was run?
**A.** The growth was 91.3%.

**Q.** For `Cc1ccc(OCc2occc2C(=O)N2CCOCC2)cc1`, which growth is on record?
**A.** Its growth is 102%.

**Q.** For `CC(C)C(/C=C/c1[nH]ncc1-c1cc(Cl)ccc1O)N1CCOCC1` (stereo not given), which growth is on record?
**A.** The growth was 98.4%.

**Q.** With `Cn1cc(-c2nnc(N)nc2-c2c[nH]c3ccc(Br)cc23)c2cc(Br)ccc21` as the molecule, how does the growth read?
**A.** The growth was 112%.

**Q.** How did the growth turn out when `NC(=S)n1c(=O)n(-c2cccc(C(F)(F)F)c2)c(=O)c2cc(-c3ccc(F)cc3F)ccc21` was run?
**A.** Its growth is 15%.

**Q.** With `O=C(CCCCCCN1CC(=O)N2[C@@H](C3CC3)c3[nH]c4ccccc4c3C[C@H]2C1=O)NO` as the molecule, how does the growth read?
**A.** Its growth is 61.2%.

**Q.** Which growth does the source give for `Cc1csc(/N=C(N)/N=C(\N)c2cccc(Br)c2)n1` here?
**A.** Its growth is 84.4%.

**Q.** How did the growth turn out when `Cc1ccc(C(=O)Nc2ccc(CNCCN3CCNCC3)c(C(F)(F)F)c2)cc1C#Cc1cnc2cccnn12` was run?
**A.** Its growth is -11.1% (active).

**Q.** With `CC1=C(C)C(=O)C(Nc2cccc(C(=O)OC(C)(C)C)c2)=C(Cl)C1=O` as the molecule, how does the growth read?
**A.** The growth was 88.7%.

**Q.** Which growth does the source give for `Cc1ccc(NC2=C(Cl)C(=O)c3nc(C)ccc3C2=O)c(C)c1` here?
**A.** Its growth is -29.4% (active).
